Results from publication PMC8384837, “Expanding the binding specificity for RNA recognition by a PUF domain”.

Biological target: PUM1 PUF domain R3-CRT (Homo sapiens, UniProt Q14671 828-1176, Q939T)
Experiment: yeast three-hybrid, YBZ-1, SC-Leu-His + 0.5 mM 3-AT, 4 days
Conditions: tags: N-Gal4 AD-HA kept; label: inside an RPR1-promoter hybrid RNA with tandem MS2 sites; ssRNA
Method in brief: (§1)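 Repeat regions from input (SC-Leu) and selection (SC-Leu-His + 0.5 mM 3-AT) plates were PCR-amplified and Illumina-sequenced after four days of growth. The cells were strain YBZ-1 with a LexA–MS2 coat fusion and a HIS3 reporter, co-expressing Pumilio-1 PUF domain libraries and matching RNA elements from a centromeric plasmid. The interaction score is the log change in variant frequency from input to selection, taken in log2 with a pseudocount of 1 for absent variants.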

PUM1 PUF domain R3-CRT, sequence (Q14671 828-1176 Q939T): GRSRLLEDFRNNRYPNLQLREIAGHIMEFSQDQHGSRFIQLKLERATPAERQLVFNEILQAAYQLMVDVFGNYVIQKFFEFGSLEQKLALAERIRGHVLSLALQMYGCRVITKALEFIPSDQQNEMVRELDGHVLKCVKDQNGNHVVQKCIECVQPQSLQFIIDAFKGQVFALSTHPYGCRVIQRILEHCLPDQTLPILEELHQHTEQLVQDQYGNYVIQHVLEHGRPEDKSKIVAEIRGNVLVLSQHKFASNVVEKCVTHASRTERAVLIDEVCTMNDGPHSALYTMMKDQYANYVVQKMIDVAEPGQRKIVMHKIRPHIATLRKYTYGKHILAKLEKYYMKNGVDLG

Sequence	binding signal
GGCUAGAACUAGUGGAUCCCCCGGCGCCCGGCGGCUCGAGCCCGGGUAAGUGUAAGUAGUCUGCAUGCCGCCGGGCGCCAUGCCUGCAGGUCGACUCUAGAAAACAUG	1.54 log2 enrichment (interaction score)
GGCUAGAACUAGUGGAUCCCCCGGCGCCCGGCGGCUCGAGCCCGGGUAAGUGUAAUUAGUCUGCAUGCCGCCGGGCGCCAUGCCUGCAGGUCGACUCUAGAAAACAUG	1.12 log2 enrichment (interaction score)
GGCUAGAACUAGUGGAUCCCCCGGCGCCCGGCGGCUCGAGCCCGGGUAAGUGUAAAUAGUCUGCAUGCCGCCGGGCGCCAUGCCUGCAGGUCGACUCUAGAAAACAUG	3.85 log2 enrichment (interaction score)

Biological target: PUM1 PUF domain R3-GRD (Homo sapiens, UniProt Q14671 828-1176, C935G;Q939D)
Experiment: as above
Conditions: tags: N-Gal4 AD-HA kept; label: inside an RPR1-promoter hybrid RNA with tandem MS2 sites; ssRNA
Method in brief: as §1

PUM1 PUF domain R3-GRD, sequence (Q14671 828-1176 C935G/Q939D): as the sequence (Q14671 828-1176 Q939T) above, with C108G, T112D counted along it

Sequence	binding signal
GGCUAGAACUAGUGGAUCCCCCGGCGCCCGGCGGCUCGAGCCCGGGUAAGUGUAAGUAGUCUGCAUGCCGCCGGGCGCCAUGCCUGCAGGUCGACUCUAGAAAACAUG	6.36 log2 enrichment (interaction score)
GGCUAGAACUAGUGGAUCCCCCGGCGCCCGGCGGCUCGAGCCCGGGUAAGUGUAAUUAGUCUGCAUGCCGCCGGGCGCCAUGCCUGCAGGUCGACUCUAGAAAACAUG	2.16 log2 enrichment (interaction score)
GGCUAGAACUAGUGGAUCCCCCGGCGCCCGGCGGCUCGAGCCCGGGUAAGUGUAAAUAGUCUGCAUGCCGCCGGGCGCCAUGCCUGCAGGUCGACUCUAGAAAACAUG	4.82 log2 enrichment (interaction score)
